PostGolgi ctrl = yeast control strain growth, post-Golgi counter-screen; inhibition, % at 10 µM; 5% of 98,000 active; efflux-deficient yeast background strain, growth absorbance A615, 16 h; AID 738
CYP2C19 act = cytochrome P450 2C19 (human) activation. activation factor at 5 µM. AID 1025. 96,000 tested, under 10 active. recombinant CYP2C19, luciferin-H EGE luminescence; stronger effect = higher value; 0 = fully inhibited enzyme, 1 = untreated enzyme. P33261;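 active means activation factor of at least 2 at 5 µM in the primary screen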
PostGolgi yeast = growth inhibition of a yeast mutant, post-Golgi transport screen; post-Golgi transport phenotypic cell assay; inhibition, % at 10 µM; 0.9% of 98,000 active;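 further: yeast cells grown in 1536-well plates; yeast grown about 18 h at 30C before absorbance read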
CYP2C9 act = increases human cytochrome P450 2C9 activity; P11712; recombinant CYP2C9, luciferin-H conversion, luminescence; stronger effect = higher value; factor 1 = untreated enzyme, 0 = blocked; activation factor at 5 µM; 1.4% of 96,000 active; AID 1024;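 active means activation factor of 2 or more for CYP2C9 at a 5 µM dose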
Target sequence (P11712 whole entry, looked up): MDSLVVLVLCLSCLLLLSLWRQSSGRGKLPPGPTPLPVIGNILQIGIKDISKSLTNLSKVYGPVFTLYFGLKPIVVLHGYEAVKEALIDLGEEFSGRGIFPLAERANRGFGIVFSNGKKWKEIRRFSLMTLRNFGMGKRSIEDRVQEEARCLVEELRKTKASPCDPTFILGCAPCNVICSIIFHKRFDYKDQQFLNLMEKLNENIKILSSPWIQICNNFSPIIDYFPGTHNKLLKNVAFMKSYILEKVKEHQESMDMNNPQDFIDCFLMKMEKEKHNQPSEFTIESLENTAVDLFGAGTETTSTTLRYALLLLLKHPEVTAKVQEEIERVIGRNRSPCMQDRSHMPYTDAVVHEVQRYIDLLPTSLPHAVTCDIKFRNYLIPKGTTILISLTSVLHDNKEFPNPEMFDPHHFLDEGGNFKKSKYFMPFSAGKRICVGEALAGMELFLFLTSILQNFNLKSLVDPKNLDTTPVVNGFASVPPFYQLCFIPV
CYP2C19 inhib = blocks human cytochrome P450 2C19; CYP2C19 Supersomes, luciferin-H EGE luminescence, 30 min; inhibition, % at 5 µM; 21% of 96,000 active; AID 778;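 active means CYP2C19 inhibition above a set limit at 5 µM in the primary screen, cut at about 50% in these data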
CYP2C9 inh = inhibitors of human CYP2C9 | P11712 | CYP2C9 Supersomes, luciferin-H conversion, luminescence | inhibition, % at 5 µM | 20% of 96,000 active | AID 777;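 active means blocking of liver enzyme CYP2C9 beyond about 50% at 5 µM, limit read from the data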
Numbers stand for hits; n = inactive; x = not tested or not shown. An excerpt weighted towards active compounds, which were near 32% of everything screened. Unless noted, no stated cut-off is given here; in the data, active means inhibition above about 30%; inactive means the rest.

SMILES	PostGolgi ctrl	CYP2C19 act	PostGolgi yeast	CYP2C9 act	CYP2C19 inhib	CYP2C9 inh
O=C(/C=C/Nc1cccc([N+](=O)[O-])c1)c1cccs1	n	n	n	n	n	71
CC(C)CNC(=S)NC(=O)c1ccc([N+](=O)[O-])cc1	32	n	n	n	n	n
O=S1(=O)CC(NCc2ccccc2)C(Nc2ccccc2)C1 (stereo not given)	n	n	n	n	85.9	n
COc1ccc(S(=O)(=O)N2Cc3ccccc3CC2C(=O)N2CCOCC2)cc1OC (stereo not given)	n	n	n	n	n	n
O=C(CC12CC3CC(CC(C3)C1)C2)NCC(=O)N1CCc2ccccc2C1	n	n	n	n	n	n
Nc1nnc(SCc2ccc(F)cc2)s1	n	n	n	n	70	n
O=C(Nc1cccc(C(F)(F)F)c1)N1CCC(c2nc(-c3ccc(F)cc3)no2)CC1	69.6	n	n	n	n	56.1
CC(=O)NC1(c2cccc(F)c2)CCN(C(=O)Nc2ccc(C#N)cc2)CC1	n	n	n	n	n	n
CC1=CCC2C(=O)N(c3nc(C)cc(C)n3)C(=O)C2C1 (stereo not given)	n	n	n	n	n	n
NNC(=O)c1cccc(COc2ccccc2Br)c1	n	n	n	n	98	78
CCC(Oc1ccccc1)C(=O)N1CCN(CC)CC1 (stereo not given)	n	n	n	n	n	n
Cc1ccc(S(=O)(=O)NCCSc2nnnn2-c2cc(C)ccc2C)cc1	n	n	n	n	61	n
CCOC(=O)N1CCN(c2c(Nc3ccc4c(c3)OCCO4)c(=O)c2=O)CC1	x	n	n	2	n	n
CCCCSC1(SCCCC)N=C(N)C2(C#N)C(c3ccccc3)NC(C)=C(C)C12C#N (stereo not given)	n	n	n	n	57.1	n
O=C(CCc1nc2ccccc2c(=O)[nH]1)N1CCN(C/C=C/c2ccccc2)CC1	n	n	n	n	n	52
COC(=O)c1ccc2c(=O)n(CCCCCC(=O)NCc3ccccc3)c(=O)[nH]c2c1	n	n	n	n	n	51
CCc1nc(C)cn1S(=O)(=O)c1ccc(Cl)c(Cl)c1Cl	n	n	n	n	95	60
Cc1ccccc1-n1nc2c(c1NC(=O)c1cc3ccccc3oc1=O)CS(=O)(=O)C2	n	n	n	n	n	n
CCCCNC(=O)CCC(=O)Nc1ncc(-c2ccc(C)cc2)n1C	n	n	n	n	n	n
CCC(C)c1ccc(O)c(NC(=O)c2cncc(Br)c2)c1 (stereo not given)	n	n	n	n	n	50
O=[N+]([O-])c1cccc(-c2nc(-c3cccs3)c(-c3cccs3)[nH]2)c1	n	n	n	n	n	58
Cc1ccc(NC(=O)c2ccc(CSc3nnnn3C)cc2)cc1	n	n	n	n	n	n
CC(=O)N1CCC(C(=O)Nc2ccccc2)(N(Cc2ccccc2)C(=O)c2cccnc2)CC1	n	n	n	n	n	n
O=C(c1ccc(Br)o1)N1CCN(c2ccc3nnc(-c4ccccc4)n3n2)CC1	n	n	n	n	79	88
COC(=O)CNC(=O)C1CCN(c2nc(C)cc(C)n2)CC1	n	n	n	n	n	n
SMILES	PostGolgi ctrl	CYP2C19 act	PostGolgi yeast	CYP2C9 act	CYP2C19 inhib	CYP2C9 inh
CCCCC(c1nnnn1C1CCCC1)N1CCN(C2CCCCC2)CC1 (stereo not given)	n	n	n	n	n	n
CCOC(=O)c1c(C)nc2c(c1-c1ccc(OC)cc1)C(=O)CC(C)(C)C2	n	n	n	n	n	n
CCN(CC)CCOC(=O)c1ccc(NC(=O)C2(c3ccccc3)CCCC2)cc1	n	n	n	n	n	n
Cc1ccc(CCNC(=O)C2CCCN(S(=O)(=O)c3c(C)noc3/C=C/N(C)C)C2)cc1 (stereo not given)	n	n	n	n	n	69
Cc1nc2ccc(NC(=S)NC(C)C)cc2nc1C	n	n	n	n	n	n
Nc1nnnn1/N=C/c1ccccn1	n	n	n	n	n	n
O=C(CN1C(=O)c2ccccc2S1(=O)=O)Nc1ccc(S(=O)(=O)N2CCCC2)cc1	n	n	n	n	n	92
O=C(COc1ccc(Cl)cc1Cl)Nc1nc2n(n1)C(c1ccccc1)CC(=O)N2 (stereo not given)	n	n	n	n	n	n
COc1ccc(Cl)cc1NC(=O)C1CCCO1 (stereo not given)	n	n	n	3.1	n	n
CCOC(=O)c1cc2c(=O)n3ccccc3nc2n(Cc2ccccc2Cl)c1=N	x	n	x	n	n	57
CCN=c1scc(-c2ccc3c(c2)NC(=O)CO3)n1N=C1CCCC1	n	n	n	n	54	n
O=C(C(Cc1ccccc1)NS(=O)(=O)c1cccc2cccnc12)N1CCc2ccccc21 (stereo not given)	n	n	n	n	n	n
CCc1nc(C)cn1S(=O)(=O)c1cc(Cl)c(OC)cc1Cl	n	n	n	n	n	n
Cn1c(NC(=O)C2c3ccccc3Oc3ccccc32)cc(=O)n(C)c1=O	n	n	n	n	n	n
N#Cc1c(NC(=O)CSc2n[nH]c(Cc3ccccc3)n2)oc(-c2ccccc2)c1-c1ccccc1	n	n	n	n	91	99
CC1(C)Cc2c(C#N)c(N3CCN(C(=O)c4ccccc4Cl)CC3)nc(-c3ccco3)c2CS1	n	n	n	n	n	70
C=C(C)c1cccc(C(C)(C)NC(=O)N2CCN(CC)CC2)c1	n	x	n	x	x	x
O=C(CCc1ccc(S(=O)(=O)N2CCOCC2)cc1)OCc1nc2ccccc2s1	n	n	n	n	n	n
CCCCn1c(-c2csc3c2CCCC3)n[nH]c1=S	n	n	n	n	70	89
O=C(CSc1ccc2nnc(-c3ccncc3)n2n1)Nc1ccc2c(c1)OCO2	n	n	n	n	n	58
Nc1ccc2nc(-c3ccc(Cl)cc3)[nH]c2c1	n	n	n	n	58.7	n
CN(C)S(=O)(=O)c1ccc(NC(=O)Cn2c(-c3ccccc3)noc2=O)cc1	n	n	n	n	78	95
O=C(CN1CCN(S(=O)(=O)c2ccccc2)CC1)NC(=O)NC1CCCCC1	n	n	n	n	54.9	74.5
Cn1c(C(=O)NCCN2CCOCC2)cc2c(=O)n(C)c3ccccc3c21	n	n	n	n	n	n
CC(C)Cn1c(=O)c(C(=O)Nc2cnccn2)c(O)c2ccccc21	39	n	n	n	n	n
SMILES	PostGolgi ctrl	CYP2C19 act	PostGolgi yeast	CYP2C9 act	CYP2C19 inhib	CYP2C9 inh
Cc1cc(C)n(Cc2ccc(Cl)c(Cl)c2)c(=O)c1S(=O)(=O)c1ccccc1	n	n	n	n	n	n
CC(C)C1=NN2C(=N)CC(=O)N=C2S1	n	n	n	n	n	n
O=C(CSc1nc2ccccc2s1)c1cc2ccccc2o1	n	n	n	n	n	n
Cc1c(C(=O)OCC(=O)N2CC(=O)Nc3ccccc32)oc2ccccc12	n	n	n	n	n	n
O=C(N/N=C/c1ccc(-c2ccccc2[N+](=O)[O-])o1)c1cccnc1	n	n	n	n	n	n
O=C(CN1CCOCC1)Nc1ccc(Br)cn1	n	n	n	n	n	n

Assay outcomes from PubChem.
